Experimental data from PubChem BioAssay (NCATS).
Values without a mark were called inactive. Records with an inconclusive call do not appear. Activity calls are given as the source filed them. Unless noted, calls follow the shape of the dose curve; as a rule, active = well fitted curve in the direction sought with a large enough effect; inconclusive = small, poorly fitted or top-dose-only effect, or another doubt; inactive = no such curve, though single readings can be large; an effect the other way counts as inactive or inconclusive.

Tests used:
[1] = target: Cytochrome P450 1A2 (Homo sapiens) (UniProt P05177); assay: p450-cyp1a2 (AID 410; calls by dose curve; also: potency is read from the fitted curve at half-maximal effect;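 as to activity change, negative = inhibition: -100% = full effect of reference inhibitor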)
Method in brief: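 Read-out is luminescence from luciferin produced by CYP1A2 demethylation of Luciferin-ME (100uM, at Km). Detection reagent stopped the 60 min NADPH-dependent reaction; signals were normalized to 57 uM furafylline.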

[2] = Stat Signaling Pathway (AID 446; active = well fitted curve in either direction with a large enough effect, not every such curve was filed as active;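 also: ME-180 cervical cancer cells given 40 pM IL-6 alongside compound; SIE-controlled beta-lactamase reporter measured as 460/530 nm FRET emission ratio; % is scaled to controls: 0 for no effect and ±100 for the full control effect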); details: ME-180 SIE beta-lactamase reporter, IL-6 stimulated, 5 h; at 7.69 µM (top of the series) unless noted
Method in brief: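 Overnight-plated ME-180 cells bearing a STAT Inducible Element beta-lactamase reporter; 5 h co-exposure to compound and 40 pM IL-6; values normalized to 300 pM IL-6 and 125 nM JAK inhibitor controls.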

[3] = target: Glucocorticoid receptor (Homo sapiens) (UniProt P04150); assay: GR-EFC Redistribution (AID 451; calls by dose curve; also: potency is read from the fitted curve at half-maximal effect); details: CHO-K1 GR-EFC translocation, beta-gal luminescence, 2 h
Method in brief: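 CHO-K1 cells stably expressing nuclear-localized β-gal enzyme acceptor and GR fused C-terminally to the enzyme donor fragment; ligand-driven nuclear translocation restores β-gal by complementation. Compounds titrated up to 46 uM final, 2 h at 37 °C; luminescence read.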

[4] = target: Mitogen-activated protein kinase 10 (Mus musculus) (UniProt Q61831); assay: JNK3 AlphaScreen Assay (AID 530; active = well fitted curve in either direction with a large enough effect, not every such curve was filed as active;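 also: kinase came from lysate of stimulated human HepG2 cells; signal reports phosphorylation of biotinylated GST-cJun 1-79 at Ser73 with 10 µM ATP; % is scaled to controls: 0 for no effect and ±100 for the full control effect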)
Method in brief: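 Biotinylated GST-cJun(1-79) served as substrate for JNK3 in HepG2 lysates stimulated with IL-1beta and TNF-alpha. ATP was 10 uM final, pH 7.6. Ser73 phosphorylation was quantified by AlphaScreen (680 nm excitation).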

[5] = target: Cytochrome P450 3A4 (Homo sapiens) (UniProt P08684); assay: qHTS Assay for Activators of Cytochrome P450 3A4 (AID 885); also: nearly all actives have a fitted effect of over 65% in size
Method in brief: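 Using 20nM recombinant human CYP3A4 in potassium phosphate (200mM), substrate Luciferin-PPXE at 25uM, luminescent luciferin detection followed a 60-min RT NADPH reaction; data scaled to 57 uM ketoconazole.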

[6] = target: Cytochrome P450 2C19 (Homo sapiens) (UniProt P33261); assay: qHTS Assay for Inhibitors and Substrates of Cytochrome P450 2C19 (AID 899); also: potency is read from the fitted curve at half-maximal effect; nearly all actives have a fitted effect of over 60% in size
Method in brief: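 NADPH-dependent conversion of Luciferin-H EGE (10uM, at KM) by 5nM enzyme in 50mM KPO4, 60 min at 37C following 10 min compound preincubation. Stopped with luciferin detection buffer; luminescence read after 20 min.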

[7] = target: Dual specificity protein kinase CLK4 (Homo sapiens) (UniProt Q9HAZ1); assay: qHTS Assay for Inhibitors of CDC-like Kinase 4 (Kinase-Glo Assay) (AID 1770); also: nearly all actives have a fitted effect of over 65% in size; also: potency is read from the fitted curve at half-maximal effect
Method in brief: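 25 nM Clk4 with 100 uM RS repeat peptide and 1 uM ATP (final) in Tris pH7.5, 10 mM MgCl2, 4.5 h at room temperature. Remaining ATP measured by Kinase-Glo luciferase luminescence.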

[8] = target: Dual specificity protein kinase CLK4 (Homo sapiens) (UniProt Q9HAZ1); assay: qHTS Assay for Inhibitors of CDC-like Kinase 4 (ADP-Glo Assay) (AID 1771); also: nearly all actives have a fitted effect of over 70% in size; also: potency is read from the fitted curve at half-maximal effect
Method in brief: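 In this ADP-Glo format, 1 uM ATP and 100 uM RS peptide served as substrates for 25 nM Clk4 in Mg2+/EGTA/DTT/Triton buffer; reactions ran 1 hr at room temperature before luminescent ADP quantification.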

[9] = target: Dual specificity protein kinase CLK4 (Homo sapiens) (UniProt Q9HAZ1); assay: qHTS Assay for Inhibitors of CDC-like Kinase 4 (ADP-FP Assay) (AID 1795); also: nearly all actives have a fitted effect of over 60% in size; also: potency is read from the fitted curve at half-maximal effect
Method in brief: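 Recombinant Clk4 (6.25 nM) phosphorylated 100 uM RS repeat peptide with 1 uM ATP in 25 mM Tris pH 7.5, 10 mM MgCl2, 0.5 mM EGTA, 2.5 mM DTT, 0.01% Triton X-100 for 1 h. ADP was detected by Transcreener ADP2 competitive fluorescence polarization after 30 min at room temperature.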

[10] = target: Ubiquitin carboxyl-terminal hydrolase 1 (Homo sapiens) (UniProt O94782); assay: Inhibitors of USP1/UAF1: Pilot qHTS (AID 504865);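 also: rhodamine fluorescence freed from ubiquitin-rhodamine substrate followed over time; top concentration of the series differs between compounds; % is scaled to controls: 0 for no effect and ±100 for the full control effect; nearly all actives have a fitted effect of over 35% in size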
Method in brief: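 USP1/UAF1 complex at 1 nM preincubated 15 min at room temperature with compound, then Ub-Rho substrate added at 150 nM final. Fluorescence (480/540 nm) read kinetically in 50 mM HEPES pH 7.8, 0.5 mM EDTA, 1 mM TCEP, 0.1 mg/ml BSA, 0.01% Tween-20.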

[11] = Primary qHTS for small molecule stabilizers of the endoplasmic reticulum resident proteome: Secreted ER Calcium Modulated Protein (SERCaMP) assay (AID 1508630); also: % is scaled to controls: 0 for no effect and ±100 for the full control effect
Method in brief: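 The SH-SY5Y reporter protocol was run at 3 concentrations up to 38.3 uM (primary) or 11 concentrations (follow-up): 16 h compound, 100 nM thapsigargin for 4 h, then extracellular luciferase luminescence.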

[12] = target: Lysosomal acid glucosylceramidase (Homo sapiens) (UniProt P04062); assay: Glucocerebrosidase-p2 (AID 348; in the data active = potency below about 10 µM; also: potency is read from the fitted curve at half-maximal effect); details: purified GBA, blue fluorogenic substrate, 40 min
Method in brief: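 Normal human glucocerebrosidase (0.2 nM) with blue fluorogenic substrate (80 uM final) in citrate/phosphate pH 5.9 with 10mM sodium taurocholate, 0.01% tween-20; 40 min RT, NaOH/glycine stop; fluorescence Ex 365/Em 440; AC50 from a titration from 0.6 nM upwards.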

[13] = AP1 Signaling Pathway (AID 357; active = well fitted curve in either direction with a large enough effect, not every such curve was filed as active; also: % is scaled to controls: 0 for no effect and ±100 for the full control effect); details: ME-180 AP-1-bla reporter, EGF-induced, beta-lactamase ratio, 5 h; at 7.69 µM (top of the series) unless noted
Method in brief: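 AP-1-bla ME-180 cells with beta-lactamase reporter under AP-1 response element, stimulated with EC50 EGF; compounds titrated, 5 hours at 37 degrees Celsius. CCF4 read at 460/530 nm ratio; positive and negative modulators judged by AC50.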

[14] = NFAT Signaling Pathway (AID 444; active = well fitted curve in either direction with a large enough effect, not every such curve was filed as active); details: Jurkat NFAT-bla M1, carbachol, beta-lactamase ratio, 5 h; at 7.69 µM (top of the series) unless noted
Method in brief: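 Jurkat cells carrying an NFAT-driven β-lactamase reporter and co-transfected muscarinic M1 receptor were treated with compound plus carbachol (1 uM final, an EC50 level) for 5 h at 37 °C. CCF4 loading followed for 1 h at RT; 460/530 nm ratio gave %activity.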

[15] = target: Glucocorticoid receptor (Homo sapiens) (UniProt P04150); assay: GR-GFP Redistribution (AID 450;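 active = compounds whose dose series gives a full or clear partial fitted curve of increased nuclear translocation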; also: potency is read from the fitted curve at half-maximal effect); details: U2OS GR-GFP nuclear translocation, laser cytometry, 2 h
[16] = target: 3',5'-cyclic-AMP phosphodiesterase 4B (Homo sapiens) (UniProt Q07343); assay: qHTS Assay for Inhibitors of PDE-IV (AID 607; active = well fitted activation curve with a large enough effect in the main read-out, with a control signal flat, not every such curve was filed as active; also: % of control where 0% means no effect)
Method in brief: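 Live HEK293 cells with a modified cyclic nucleotide-gated (CNG) channel report intracellular cAMP via membrane-potential dye fluorescence (ex 535/em 590 nm). Endogenous PDE-IV was targeted. Compounds were tested at up to 22.9 uM final; RO 20-1724 100 uM served as control.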

[17] = target: Cytochrome P450 2C9 (Homo sapiens) (UniProt P11712); assay: qHTS Assay for Inhibitors and Substrates of Cytochrome P450 2C9 (AID 883); also: % is scaled to controls: 0 for no effect and ±100 for the full control effect; nearly all actives have a fitted effect of over 60% in size
Method in brief: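 A luminogenic readout tracked human CYP2C9 (10nM) converting deoxyluciferin (100uM, at KM) in 25mM KPO4 during 60 min at 37C with regenerated NADPH. Values normalized to 57uM sulphaphenazole as complete inhibition.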

[18] = target: Cytochrome P450 3A4 (Homo sapiens) (UniProt P08684); assay: qHTS Assay for Inhibitors and Substrates of Cytochrome P450 3A4 (AID 884); also: nearly all actives have a fitted effect of over 50% in size; also: potency is read from the fitted curve at half-maximal effect
Method in brief: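 Luminescent readout of luciferin produced by CYP3A4 (20 nM) dealkylation of Luciferin-PPXE, 25 uM (its KM). NADPH-driven reaction ran 60 min at RT after 10 min compound preincubation; data scaled to 57 uM ketoconazole as 100% inhibition.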

[19] = target: Cytochrome P450 2D6 (Homo sapiens) (UniProt P10635); assay: qHTS Assay for Inhibitors and Substrates of Cytochrome P450 2D6 (AID 891);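 also: luciferin methyl ether substrate demethylated by CYP2D6 with NADPH regeneration; % is scaled to controls: 0 for no effect and ±100 for the full control effect; nearly all actives have a fitted effect of over 60% in size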
Method in brief: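 Luminescent read-out of luciferin formed by 5 nM human CYP2D6 demethylating 30 uM Luciferin-ME EGE (Km level) over 60 min at room temperature after NADPH regeneration addition. Data normalized to full inhibition by 1.43 uM quinidine.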

[20] = qHTS Assay for Identification of Small Molecule Agonists for Hypoxia Response Element Signaling Pathway (AID 914; active = well fitted activation curve with a large enough effect in the signal ratio, with a control signal flat, not every such curve was filed as active; the % refers to the signal ratio; also: potency is read from the fitted curve at half-maximal effect); details: ME-180 (cervical carcinoma) HRE-bla reporter, beta-lactamase ratio, CoCl2, 17 h; activation: active compounds read high
Method in brief: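 qHTS titration; ME-180 HRE-bla cells; EC50 CoCl2 co-treatment, 17 h at 37 degrees Celsius; CCF4 dye, ex 405nm, em 460nm and 530nm; %Activity from ratio; AC50.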

Sequence of 3',5'-cyclic-AMP phosphodiesterase 4B (Homo sapiens) (Q07343 whole entry, looked up): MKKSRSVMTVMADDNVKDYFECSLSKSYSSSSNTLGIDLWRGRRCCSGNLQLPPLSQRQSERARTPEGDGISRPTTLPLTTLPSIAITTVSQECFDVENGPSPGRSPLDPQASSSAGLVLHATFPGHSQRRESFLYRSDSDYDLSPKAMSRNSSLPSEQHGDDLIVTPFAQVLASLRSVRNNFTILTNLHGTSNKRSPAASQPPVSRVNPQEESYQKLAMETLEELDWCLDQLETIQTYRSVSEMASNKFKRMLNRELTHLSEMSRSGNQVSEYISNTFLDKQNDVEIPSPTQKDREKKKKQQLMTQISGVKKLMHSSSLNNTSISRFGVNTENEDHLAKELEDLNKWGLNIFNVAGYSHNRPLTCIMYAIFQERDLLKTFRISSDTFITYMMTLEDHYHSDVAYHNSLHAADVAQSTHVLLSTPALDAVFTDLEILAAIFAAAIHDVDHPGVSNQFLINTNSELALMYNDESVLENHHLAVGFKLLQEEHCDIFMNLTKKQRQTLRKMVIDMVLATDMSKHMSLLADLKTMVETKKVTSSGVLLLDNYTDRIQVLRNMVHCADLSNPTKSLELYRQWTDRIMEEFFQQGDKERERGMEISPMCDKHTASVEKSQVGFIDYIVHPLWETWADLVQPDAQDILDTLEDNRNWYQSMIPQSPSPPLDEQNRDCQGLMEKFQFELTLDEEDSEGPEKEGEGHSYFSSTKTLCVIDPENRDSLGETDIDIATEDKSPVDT
Sequence of Lysosomal acid glucosylceramidase (Homo sapiens) (P04062 whole entry, looked up): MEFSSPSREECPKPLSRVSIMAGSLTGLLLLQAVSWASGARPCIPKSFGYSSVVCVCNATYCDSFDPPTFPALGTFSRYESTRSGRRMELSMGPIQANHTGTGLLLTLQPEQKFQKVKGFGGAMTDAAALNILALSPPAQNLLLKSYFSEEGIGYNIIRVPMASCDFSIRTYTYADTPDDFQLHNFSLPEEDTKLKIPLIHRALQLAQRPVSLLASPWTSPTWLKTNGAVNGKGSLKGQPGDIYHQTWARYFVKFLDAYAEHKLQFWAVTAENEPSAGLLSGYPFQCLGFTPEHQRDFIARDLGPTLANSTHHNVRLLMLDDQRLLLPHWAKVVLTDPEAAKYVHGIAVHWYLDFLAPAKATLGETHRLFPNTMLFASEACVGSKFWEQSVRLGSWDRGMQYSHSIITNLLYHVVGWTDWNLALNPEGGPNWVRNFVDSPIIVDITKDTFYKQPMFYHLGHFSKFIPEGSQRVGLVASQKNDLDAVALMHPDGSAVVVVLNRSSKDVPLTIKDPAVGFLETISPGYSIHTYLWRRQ
Sequence of Dual specificity protein kinase CLK4 (Homo sapiens) (Q9HAZ1 whole entry, looked up): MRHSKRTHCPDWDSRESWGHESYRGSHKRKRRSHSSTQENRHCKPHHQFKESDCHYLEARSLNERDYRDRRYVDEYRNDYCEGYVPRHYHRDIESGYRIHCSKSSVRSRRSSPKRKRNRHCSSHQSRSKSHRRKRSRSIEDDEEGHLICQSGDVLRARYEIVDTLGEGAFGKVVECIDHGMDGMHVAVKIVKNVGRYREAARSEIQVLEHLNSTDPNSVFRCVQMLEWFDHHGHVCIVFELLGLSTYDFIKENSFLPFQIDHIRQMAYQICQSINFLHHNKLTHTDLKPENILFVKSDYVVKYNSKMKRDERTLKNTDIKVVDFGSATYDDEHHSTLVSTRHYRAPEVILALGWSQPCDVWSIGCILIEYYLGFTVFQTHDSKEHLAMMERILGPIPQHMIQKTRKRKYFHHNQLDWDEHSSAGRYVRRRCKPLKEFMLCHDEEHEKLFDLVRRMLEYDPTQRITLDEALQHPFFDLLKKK
Sequence of Cytochrome P450 3A4 (Homo sapiens) (P08684 whole entry, looked up): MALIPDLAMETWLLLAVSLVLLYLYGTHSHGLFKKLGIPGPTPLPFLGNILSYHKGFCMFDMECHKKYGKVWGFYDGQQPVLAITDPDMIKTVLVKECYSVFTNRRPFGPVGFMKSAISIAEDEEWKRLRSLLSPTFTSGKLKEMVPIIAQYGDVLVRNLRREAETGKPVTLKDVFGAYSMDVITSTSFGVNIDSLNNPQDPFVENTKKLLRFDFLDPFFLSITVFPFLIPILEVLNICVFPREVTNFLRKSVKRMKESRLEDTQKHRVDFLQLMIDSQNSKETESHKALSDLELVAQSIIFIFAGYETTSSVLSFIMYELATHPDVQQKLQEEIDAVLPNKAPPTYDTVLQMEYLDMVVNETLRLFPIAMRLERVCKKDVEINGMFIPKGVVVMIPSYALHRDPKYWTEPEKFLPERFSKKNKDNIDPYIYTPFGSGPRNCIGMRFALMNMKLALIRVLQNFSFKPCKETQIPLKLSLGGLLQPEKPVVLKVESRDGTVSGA
Sequence of Cytochrome P450 1A2 (Homo sapiens) (P05177 whole entry, looked up): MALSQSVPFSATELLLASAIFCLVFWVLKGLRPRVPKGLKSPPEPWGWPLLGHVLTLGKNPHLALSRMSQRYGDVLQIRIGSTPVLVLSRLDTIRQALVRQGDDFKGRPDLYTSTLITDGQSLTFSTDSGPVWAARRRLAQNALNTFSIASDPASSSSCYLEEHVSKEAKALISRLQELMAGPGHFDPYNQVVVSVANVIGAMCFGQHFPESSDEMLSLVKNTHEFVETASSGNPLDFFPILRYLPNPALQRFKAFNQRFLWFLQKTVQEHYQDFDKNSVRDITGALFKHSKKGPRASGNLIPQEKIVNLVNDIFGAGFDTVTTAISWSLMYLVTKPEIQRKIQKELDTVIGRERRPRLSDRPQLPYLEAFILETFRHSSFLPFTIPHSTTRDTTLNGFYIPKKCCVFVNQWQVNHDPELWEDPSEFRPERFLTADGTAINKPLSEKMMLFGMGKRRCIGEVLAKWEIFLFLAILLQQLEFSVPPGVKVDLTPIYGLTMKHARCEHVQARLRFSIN
Sequence of Glucocorticoid receptor (Homo sapiens) (P04150 whole entry, looked up, the tested form may be a part): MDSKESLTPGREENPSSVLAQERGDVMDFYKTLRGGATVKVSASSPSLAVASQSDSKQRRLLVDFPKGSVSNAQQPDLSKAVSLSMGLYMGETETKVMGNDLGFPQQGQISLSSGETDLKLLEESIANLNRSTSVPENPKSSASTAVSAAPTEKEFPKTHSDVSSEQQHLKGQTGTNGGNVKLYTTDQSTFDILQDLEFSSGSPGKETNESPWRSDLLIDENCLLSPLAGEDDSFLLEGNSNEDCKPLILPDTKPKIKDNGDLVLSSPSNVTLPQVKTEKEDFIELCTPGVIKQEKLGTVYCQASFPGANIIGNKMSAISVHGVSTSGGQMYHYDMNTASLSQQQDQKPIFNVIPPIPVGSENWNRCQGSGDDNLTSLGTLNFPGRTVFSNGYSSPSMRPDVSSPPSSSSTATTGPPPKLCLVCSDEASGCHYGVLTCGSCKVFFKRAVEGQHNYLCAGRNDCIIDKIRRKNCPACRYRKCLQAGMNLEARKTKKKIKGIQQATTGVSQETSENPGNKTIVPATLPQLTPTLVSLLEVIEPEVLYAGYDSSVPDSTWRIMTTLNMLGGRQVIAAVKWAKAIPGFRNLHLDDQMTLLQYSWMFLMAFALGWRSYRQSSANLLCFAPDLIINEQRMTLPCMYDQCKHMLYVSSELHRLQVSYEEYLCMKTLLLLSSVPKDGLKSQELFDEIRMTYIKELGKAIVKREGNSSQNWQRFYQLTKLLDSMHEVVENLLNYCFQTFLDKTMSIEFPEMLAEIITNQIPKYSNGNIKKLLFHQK
Sequence of Ubiquitin carboxyl-terminal hydrolase 1 (Homo sapiens) (O94782 whole entry, looked up): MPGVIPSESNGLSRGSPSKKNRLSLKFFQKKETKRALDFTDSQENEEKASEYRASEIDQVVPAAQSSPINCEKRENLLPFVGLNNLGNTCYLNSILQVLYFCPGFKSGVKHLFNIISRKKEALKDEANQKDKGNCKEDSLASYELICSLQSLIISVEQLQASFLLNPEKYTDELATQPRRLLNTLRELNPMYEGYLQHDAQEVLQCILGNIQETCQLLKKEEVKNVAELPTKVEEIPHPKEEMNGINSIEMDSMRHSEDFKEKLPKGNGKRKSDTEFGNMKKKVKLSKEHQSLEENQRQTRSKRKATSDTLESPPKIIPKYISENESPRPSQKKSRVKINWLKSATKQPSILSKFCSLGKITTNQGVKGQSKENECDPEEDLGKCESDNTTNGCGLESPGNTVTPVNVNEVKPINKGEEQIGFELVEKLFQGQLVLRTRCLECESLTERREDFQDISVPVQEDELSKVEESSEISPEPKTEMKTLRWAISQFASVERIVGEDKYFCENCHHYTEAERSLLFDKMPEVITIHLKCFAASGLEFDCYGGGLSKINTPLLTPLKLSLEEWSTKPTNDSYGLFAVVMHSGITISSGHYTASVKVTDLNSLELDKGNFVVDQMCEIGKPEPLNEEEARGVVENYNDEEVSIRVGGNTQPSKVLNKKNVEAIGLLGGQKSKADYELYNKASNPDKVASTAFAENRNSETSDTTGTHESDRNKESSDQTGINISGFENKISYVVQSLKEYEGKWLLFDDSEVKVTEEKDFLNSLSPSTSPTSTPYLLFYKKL
Sequence of Cytochrome P450 2C19 (Homo sapiens) (P33261 whole entry, looked up): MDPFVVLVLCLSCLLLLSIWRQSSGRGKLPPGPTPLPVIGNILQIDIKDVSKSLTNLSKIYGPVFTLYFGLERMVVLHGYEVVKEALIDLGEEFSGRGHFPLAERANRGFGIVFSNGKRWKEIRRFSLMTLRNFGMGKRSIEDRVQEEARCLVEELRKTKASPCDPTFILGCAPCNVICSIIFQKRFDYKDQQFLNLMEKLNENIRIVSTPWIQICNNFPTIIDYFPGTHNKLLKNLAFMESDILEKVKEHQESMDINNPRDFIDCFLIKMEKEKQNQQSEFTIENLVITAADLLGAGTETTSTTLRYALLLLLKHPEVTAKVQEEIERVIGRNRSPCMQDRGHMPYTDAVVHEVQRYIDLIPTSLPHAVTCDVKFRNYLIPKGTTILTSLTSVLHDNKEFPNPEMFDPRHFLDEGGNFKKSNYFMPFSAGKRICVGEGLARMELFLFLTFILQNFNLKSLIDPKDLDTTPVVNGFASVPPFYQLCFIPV

Compound | Potency [1] | activity, negative = inhibition [2] [%] | Potency [3] [µM] | Potency [4] | Potency [5] | Potency [6] | Potency [7] | Potency [8] | Potency [9] | Potency [10] | outcome [11] | Potency [12] [µM] | activity change, negative = inhibition [13] [%] | activity change, negative = inhibition [14] [%] | Potency [15] [µM] | Potency [16] | Potency [17] | Potency [18] | Potency [19] | Potency [20]
COc1cccc(-c2ccc3ncnc(N4CCOCC4)c3c2)c1 | 1 µM (active) | 8.65 | > 46 | inactive | inactive | 3.98 µM (active) | 1.41 µM (active) | 1.58 µM (active) | 1.12 µM (active) | inactive | inactive | – | – | – | – | – | – | – | – | –
Cc1nc2cnc(Oc3ccccc3)nc2n(C2CC2)c1=O | 10 µM (active) | -14.1 | > 46 | inactive | inactive | – | inactive | inactive | – | inactive | inactive | > 11.4 | -5.18 | -1.18 | > 9.22 | inactive | – | – | – | –
O=c1c(-c2ccc(Cl)cc2)nc2cnc(N3CCOCC3)nc2n1Cc1ccc(F)cc1 | inactive | – | > 46 | inactive | – | – | inactive | inactive | inactive | inactive | inactive | – | – | – | > 9.22 | – | inactive | inactive | inactive | 3.16 µM (active)
CCNc1ncc2nc(-c3cn(C)c4ccccc34)c(=O)n(Cc3cccs3)c2n1 | 6.31 µM (active) | 23.5 | > 46 | inactive | – | – | inactive | inactive | – | inactive | inactive | > 11.4 | -13.1 | 8.06 | > 9.22 | inactive | – | – | – | –
Cc1cnc(CNc2ncncc2-c2ccc3c(c2)OCO3)cn1 | 2 µM (active) | 4.5 | > 46 | inactive | – | – | 14.1 µM (active) | 15.8 µM (active) | – | inactive | inactive | > 11.4 | -10.4 | -2.24 | > 46 | inactive | – | 1.58 µM (active) | – | –
CNc1ccnc(-c2cccc(NS(C)(=O)=O)c2)n1 | – | -1.8 | > 46 | inactive | – | – | inactive | inactive | inactive | inactive | inactive | – | 13.6 | 18.6 | > 46 | inactive | – | – | – | –
